Assay results: PubChem BioAssay
Several values for one entry are separate records, joined by “and”; a condition that tells them apart may be missing. Identical values can stand only once. Activity calls are given as the source filed them.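 How the source made its calls, unless noted: active means compounds whose cell count with miR-34 switched on is under 0.7 times the count with it off; inactive means the rest.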

Experiments:
[1] = sensitizers of A549 cells to miR-34 induction, primary screen, imaging, A549 dox-inducible miR-34, nuclei and caspase counts (AID 1347080); conditions: A549 miR-34 inducible, Hoechst nuclei count, 48 h; further: test concentration not given here
[2] = survival rescue of mitochondrial mutant cells in low glucose, primary screen, MELAS cybrids, Rieske KO mouse fibroblasts, CellTiter-Glo (AID 1508586;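 active means mean z-score across replicates of 1.96 or higher in either the MELAS or the Rieske mutant cell line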;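 further: test concentration not given here; z relative to plate mean and SD of compound and empty wells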)
[3] = viability rescue of complex I mutant cybrids, primary screen, cell-based, galactose medium, ATP luminescence (AID 1645843;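 active means z-score of at least 1.8 in each of two replicates, scored against plate mean and spread of sample wells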;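 further: positive z means more ATP and so rescue of galactose-driven cybrid death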); conditions: complex I mutant cybrid cells, 72 h, stronger effect = higher value
[4] = stronger effect = lower value, cell number ratio, induced over uninduced
[5] = measured here: relative caspase fold change +Dox/-Dox
[6] = measured here: total cells with miR-34 induction, stronger effect = lower value
[7] = measured here: total cells without miR-34 induction
[8] = MELAS cybrid survival, CellTiter-Glo 48 h, stronger effect = higher value
[9] = Rieske KO mouse fibroblast survival, CellTiter-Glo 72 h

SMILES | fold change [1, 4] | fold change [1, 5] | cell count [1, 6] | cell count [1, 7] | z-score [2, 8] | z-score [2, 9] | z-score [3]
COc1cccc2c(=O)n(Cc3ccc4ncccc4c3)cnc12 | 0.883 (inactive) | 1.22 | 8080 | 9140 | -0.263 (inactive) | -0.193 | -0.28 (inactive)
Cc1csc(CNC(=O)Cc2csc(-c3ccccc3)n2)n1 | 0.931 (inactive) | 1.12 | 8110 | 8710 | 0.125 (inactive) | 0.0782 | -0.44 (inactive)
CCc1nc(NC(=O)N(C)CC2Cc3ccccc3O2)nn1C (centres undefined) | 0.87 (inactive) | 1.41 | 9140 | 10500 | 0.229 (inactive) | -0.335 | -0.515 (inactive)
COc1cccc2c(=O)n(C(C)Cn3cccn3)cnc12 (centres undefined) | 0.936 (inactive) | 1.36 | 9030 | 9650 | -0.113 (inactive) | -1.21 | -0.305 (inactive)
C[C@H](NC(=O)c1cnc(-c2ccccc2)[nH]1)c1ccccc1 | 0.876 (inactive) | 2.24 | 7380 | 8420 | 0.341 (inactive) | -0.103 | -0.6 (inactive)
NNC(=O)c1ccc(-c2ccccc2Cl)o1 | 0.826 (inactive) | 0.386 | 7740 | 9360 | 0.702 (inactive) | -0.293 | 0.765 (inactive)
Cc1nsc(NC(=O)NC2Cc3ccccc3C2)n1 | 0.755 (inactive) | 2.05 | 7330 | 9710 | 0.128 (inactive) | -0.355 | 2.51 (active)
O=C(NCCCc1ccccc1)NC1CCCCC1 | 0.869 (inactive) | 0.557 | 8240 | 9480 | -0.491 (inactive) | -0.675 | 0.35 (inactive)
O=C(Nc1n[nH]c(Cc2ccccc2)n1)N1CCN(c2ncncn2)CC1 | 0.914 (inactive) | 1.11 | 9380 | 10300 | 0.379 | 4.03 | 0.44 (inactive)
COc1ccc(CCC(=O)O)cc1OC | 0.922 (inactive) | 0.518 | 8510 | 9240 | -0.767 (inactive) | -0.44 | -0.02 (inactive)
CCCCNS(=O)(=O)c1ccccc1 | 0.925 (inactive) | 0.335 | 8780 | 9480 | -0.187 (inactive) | 0.108 | 0.175 (inactive)
CCOc1ccccc1-c1ncnc2sc(C)c(C)c12 | 0.89 (inactive) | 1.57 | 6100 | 6860 | -0.535 (inactive) | 0.672 | 0.07 (inactive)
CCN(CC)S(=O)(=O)c1cc(C(=O)Nc2ccccc2C(=O)O)ccc1Br | 0.904 (inactive) | 0.416 | 8290 | 9170 | -0.577 (inactive) | 0.639 | 0.82 (inactive)
Cc1nn(C)c(C)c1-c1ccnc(N2CCCC2c2nc(-c3cccnc3)no2)n1 (centres undefined) | 0.869 (inactive) | 1.21 | 6880 | 7910 | -0.00142 (inactive) | 0.462 | -0.385 (inactive)
NCC1OC(OC2C(CO)OC(OC3C(O)C(N)CC(N)C3OC3OC(CO)C(O)C(O)C3N)C2O)C(N)C(O)C1O (centres undefined) | 0.908 (inactive) | 0.282 | 9400 | 10400 | 0.577 (inactive) | -0.435 | 0.725 (inactive)
CN1CCN(c2ncnc3sccc23)CC1=O | 0.928 (inactive) | 1.32 | 9620 | 10400 | -0.0885 (inactive) | -0.276 | -0.54 (inactive)
CNc1nc(-c2cccc(OC)c2)ncc1F | 0.868 (inactive) | 1.04 | 8700 | 10000 | 0.0888 (inactive) | -0.0676 | -0.485 (inactive)
c1cc(CN2CCN3CCCC3C2)n(-c2nccs2)c1 (centres undefined) | 0.908 (inactive) | 1.4 | 8290 | 9130 | 0.256 (inactive) | -0.144 | -0.595 (inactive)
CC1(C)CC(Nc2nccc(-c3cnn(-c4ccccc4)c3)n2)CC(C)(C)N1 | 0.881 (inactive) | 3.09 | 4870 | 5530 | -0.228 (inactive) | 0.372 | 3.44 (active)
O=C(C=Cc1ccc(O)c(O)c1)NCCc1ccc(O)cc1 | 0.861 (inactive) | 0.612 | 8240 | 9580 | -0.586 (inactive) | -0.131 | 0.38 (inactive)
Cc1cc(-c2cccc3cccnc23)nc(N)n1 | 0.914 (inactive) | 1.55 | 9030 | 9880 | -0.012 (inactive) | -0.264 | -0.525 (inactive)
COc1ccc(S(=O)(=O)N2CCN(S(=O)(=O)c3ccc4c(c3)OCCO4)CC2)cc1 | 0.881 (inactive) | 0.373 | 8270 | 9390 | -0.316 (inactive) | -0.269 | 0.51 (inactive)
Cc1nc(CCNC(=O)Nc2nnc(-c3cccs3)s2)sc1C | 0.877 (inactive) | 1.44 | 7610 | 8680 | -0.443 (inactive) | -0.248 | 0.645 (inactive)
COc1cccc(-c2noc(Cc3ccc4c(c3)OCO4)n2)c1 | 0.929 (inactive) | 1.11 | 9000 | 9680 | 0.523 (inactive) | 0.163 | 2.67 (active)

SMILES | fold change [1, 4] | fold change [1, 5] | cell count [1, 6] | cell count [1, 7] | z-score [2, 8] | z-score [2, 9] | z-score [3]
Cc1nsc(NC(=O)NCc2ccccc2-n2ccnc2C)n1 | 0.866 (inactive) | 1.23 | 9020 | 10400 | 0.0398 (inactive) | -0.281 | -0.575 (inactive)
CC[C@H](C)[C@H](NC(=O)c1nc2ccccc2c(=O)[nH]1)C(=O)OC | 0.844 (inactive) | 2.34 | 7550 | 8940 | 0.166 (inactive) | -0.367 | -0.31 (inactive)
CNCc1ccccc1-c1cccs1 | 0.861 (inactive) | 0.648 | 8130 | 9440 | -0.43 (inactive) | -0.443 | 0.065 (inactive)
Cc1cccc2c(C(=O)N3C4CCCCC3CCC4)cc(-c3cncnc3)nc12 | 0.922 (inactive) | 1.14 | 8060 | 8740 | 0.139 (inactive) | -0.667 | -0.275 (inactive)
Cn1nc(C(C)(C)C)cc1NC(=O)Nc1ccc(Cl)cc1 | 0.806 (inactive) | 1.05 | 7030 | 8720 | 1.19 (inactive) | -0.375 | 0.155 (inactive)
COc1ccc(-n2cccn2)c(-c2nnc3ccccn23)c1 | 0.89 (inactive) | 0.706 | 8500 | 9550 | -0.172 (inactive) | -0.541 | -0.55 (inactive)
OCCCc1cn(CC2CCN(c3ncnc4nc[nH]c34)CC2)nn1 | 0.959 (inactive) | 1.9 | 8820 | 9200 | 0.238 (inactive) | -0.383 | -0.565 (inactive)
c1ccc2c(c1)OCC(CNc1ncnc3nc[nH]c13)O2 (centres undefined) | 0.786 (inactive) | 0.972 | 6310 | 8020 | -0.539 (inactive) | 0.778 | -0.485 (inactive)
O=C(O)c1cccnc1Nc1ccc(Cl)cc1 | 1.17 (inactive) | 0.619 | 5660 | 4840 | -0.775 (inactive) | -0.287 | 0.845 (inactive)
Cc1nn(C)cc1-c1ccnc(NCC(C)Oc2cccnc2)n1 (centres undefined) | 0.898 (inactive) | 1.28 | 8650 | 9640 | -0.961 (inactive) | 0.57 | -0.525 (inactive)
NS(=O)(=O)c1ccc(C(=O)NCc2ccccc2)cc1 | 0.871 (inactive) | 0.5 | 8310 | 9540 | 0.51 (inactive) | -0.575 | 0.795 (inactive)
O=C(O)c1ccc(B(O)O)cc1 | 0.887 (inactive) | 0.4 | 8340 | 9400 | 0.638 (inactive) | 0.194 | 0.105 (inactive)
COc1ccc(CN2CCN(c3ncnc4sccc34)CC2=O)cc1 | 0.842 (inactive) | 1.22 | 5020 | 5960 | -0.496 (inactive) | -0.343 | 0.64 (inactive)
O=C(O)CNC(=O)NC1CCCCC1 | 0.908 (inactive) | 0.307 | 9060 | 9970 | 0.384 (inactive) | -0.24 | 0.34 (inactive)
CCC1OC(=O)C(C)C(OC2C[C@@](C)(OC)C(O)C(C)O2)C(C)C(OC2OC(C)CC(N(C)C)C2O)[C@](C)(OC)CC(C)C(=O)C(C)C(O)[C@]1(C)O (some centres undefined) | 0.943 (inactive) and 0.989 (inactive) | 1.76 and 0.873 | 9620 and 10500 | 10200 and 10600 | -0.386 (inactive) | 0.552 | -0.175 (inactive)
O=C(NCCOc1cccnc1)c1ccc2ncsc2c1 | 0.858 (inactive) | 1.5 | 7900 | 9210 | 0.0996 (inactive) | -0.557 | -0.56 (inactive)
CCCOc1ccc(CC(=O)O)cc1Cl | 0.877 (inactive) | 0.341 | 8590 | 9790 | 0.699 (inactive) | 0.326 | 0.735 (inactive)
OCCN1CC(O)C(O)C(O)C1CO (centres undefined) | 0.949 (inactive) and 0.938 (inactive) | 1.7 and 0.717 | 10100 and 10300 | 10600 and 11000 | -0.386 (inactive) | 0.318 | 0.805 (inactive)
CN(C)C(=O)c1cc(-c2[nH]ncc2-c2ccccc2)c[nH]1 | 0.875 (inactive) | 0.578 | 7590 | 8680 | 1.27 (inactive) | 0.199 | -0.655 (inactive)
Cc1cc(-c2cccc(OC(C)C)c2)nc(N)n1 | 0.871 (inactive) | 1.62 | 7710 | 8860 | -1.21 (inactive) | 0.889 | -0.56 (inactive)
COc1cccc(-c2cccc(N)n2)c1F | 0.943 (inactive) | 0.993 | 9590 | 10200 | 0.104 (inactive) | -0.26 | -0.59 (inactive)
CN1CCN(NC(=S)Nc2ccc(S(N)(=O)=O)cc2)CC1 | 0.87 (inactive) | 0.82 | 8440 | 9700 | -0.739 (inactive) | 0.101 | 0.425 (inactive)
COC1C=CO[C@@]2(C)Oc3c(C)c(O)c4c(O)c(c5c(c4c3C2=O)NC2(CCN(CC(C)C)CC2)N=5)=NC(=O)C(C)=CC=CC(C)C(O)C(C)C(O)C(C)C(OC(C)=O)C1C (some centres undefined) | 0.889 (inactive) and 0.859 (inactive) | 1.03 and 1.09 | 7260 and 7580 | 8160 and 8820 | -0.0325 (inactive) | 0.718 | 1.02 (inactive)
